# Methyltransferases: Primary Screen for Target Class Profiling of Small Molecule Inhibitors of Methyltransferases; purified enzyme, MTase-Glo SAH luminescence; hits give low values; calls only at 40 µM; actives 3.9% (n = 25,000); AID 1745853, 2022; call rule not given here
#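 Each enzyme was reacted with SAM and its substrate, with compounds tested once at 40 uM; SAH formed was read by MTase-Glo luminescence.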
# The depositor's hits bear a star; i = inactive; + = active, no number; ! = repeats disagree. The full list was thinned out, with hits kept by preference. % is scaled to controls: 0 for no effect and ±100 for the full control effect.
SMILES,Methyltransferases
OC[C@H]1O[C@@H](Oc2cc(O)cc(/C=C/c3ccc(O)cc3)c2)[C@H](O)[C@@H](O)[C@@H]1O,+!
CCCN1C(=O)c2c(C(=O)Nc3cc(Cl)ccc3OC)ncn2CC1(C)C(=O)NC1CCCC1 (stereo not drawn),i
CC(C)N1C[C@H](O)C[C@H]1c1nnc2n1CCN(C(=O)CCc1c[nH]c3ccccc13)CC2,i
CN1CCN(Cc2ccc(NC(=O)Cc3ccc(Oc4cc(NC(=O)C5CC5)ncn4)cc3)cc2C(F)(F)F)CC1,+
Cc1[nH]c2ccccc2c1CCNCc1ccc(/C=C/C(=O)NO)cc1,+
CCCN1C(=O)c2c(C(=O)Nc3cccc(Cl)c3)ncn2CC1(C)C(=O)NCc1ccc(OC)cc1 (stereo not drawn),i
CCCn1c(=O)c2ccc(C(=O)NCC(C)C)cc2n2c(=O)n(CC(=O)Nc3cccc(F)c3)nc12,i
COc1cccc(CN2C(=O)c3ccc(-c4ccco4)n3CC2(C)C(=O)NC2CCCCC2C)c1 (stereo not drawn),i
COc1ccccc1CNC(=O)C1(C)Cn2nc(-c3ccccc3)cc2C(=O)N1C1CCCCCC1 (stereo not drawn),i
C[C@@H]1O[C@@H](O[C@H]2[C@@H]3C=CO[C@@H](O[C@@H]4O[C@H](CO)[C@@H](O)[C@H](O)[C@H]4O)[C@@H]3[C@@]3(CO)O[C@@H]23)[C@H](O)[C@H](OC(=O)/C=C/c2ccccc2)[C@H]1O,i
CCS(=O)(=O)N1CCN(c2ccc(Nc3ncc(C(N)=O)c(NC4CC4)n3)cc2)CC1,+
Cn1cc(-c2cnc3ccc4ccc(CS(=O)(=O)NCc5ccccn5)cc4c(=O)c3c2)cn1,+
CC(C)OCCCNC(=O)C1c2c(n(C)c3ccccc23)SCC(=O)N1Cc1ccc2c(c1)OCO2 (stereo not drawn),i
Cn1nc(-c2ccc(C(F)(F)F)cc2)nc2c(=O)n(C)c(=O)nc1-2,+
CC1(C(=O)NC2CCCCC2)Cn2nc(-c3cccs3)cc2C(=O)N1Cc1ccc(F)cc1 (stereo not drawn),i
O=c1c2ccccc2n2c(-c3cccc(Br)c3)nnc2n1Cc1ccc(F)cc1,i
COc1ccc(NS(=O)(=O)c2sc3ccc(Cl)cc3c2C)cc1N1CCNCC1,i
CCCn1nc(CNC(=O)Cc2cccc(F)c2)c2ccccc21,i
Cc1ccc(Cn2c(=O)c3ccccc3n3c(CCC(=O)NC4CCCCC4)nnc23)cc1,i
Cc1ccc(Nc2nc(C)cc3nn(CC(=O)Nc4ccc5c(c4)OCO5)c(=O)n23)cc1,i
NCc1ccc(Nc2ncc(F)c(Nc3ccccc3)n2)cc1,i
CC1CCN(C(=O)Cn2c(=O)oc3cc(S(=O)(=O)N4CC(C)CC(C)C4)ccc32)CC1 (stereo not drawn),i
CC(C)=CCC[C@](C)(O[C@@H]1O[C@H](CO)[C@@H](O)[C@H](O)[C@H]1O)[C@H]1CC[C@]2(C)[C@@H]1[C@H](O)CC1[C@@]3(C)CC[C@H](O)C(C)(C)C3[C@@H](O[C@@H]3O[C@H](CO)[C@@H](O)[C@H](O)[C@H]3O[C@@H]3O[C@@H](C)[C@H](O)[C@@H](O)[C@H]3O)C[C@]12C (stereo partly drawn),i
CC(CN1C(=O)c2cc(-c3ccco3)nn2CC1(C)C(=O)NC1CCCCCC1)c1ccccc1 (stereo not drawn),i
O=C(CCCc1nnc2n3nc(-c4ccccc4)nc3c3ccccc3n12)N1CCC(N2CCCCC2)CC1,+
SMILES,Methyltransferases
O=S(=O)(c1ccccc1)c1nnn2c1nc(NC1CCN(Cc3ccccc3)CC1)c1cc(Cl)ccc12,i
CN(C)c1ccc(C(=O)N[C@H]2CC(C)(C)[C@@H]3C[C@@](C)(O)CC[C@]23CCC(=O)NC2CC2)cc1,i
COc1ccc(-c2n[nH]n3c2nc(=O)c2ccc(C(=O)NCCC(C)C)cc23)cc1,i
O=C(NCc1ccc(Cl)cc1)c1ccc2c(=O)[nH]c3c(C(=O)NC4CCCC4)sc(=S)n3c2c1,+
CC(C)OCCCNC(=O)C1(C)Cn2cnc(C(=O)Nc3cccc(Cl)c3)c2C(=O)N1C1CC1 (stereo not drawn),i
COc1ccc(OC)c(NC(=O)c2sc(=S)n3c2[nH]c(=O)c2ccc(Cl)cc23)c1,+
COc1ccc(OC)c2c1cc1n2CC(C)(C(=O)NC2CCC(C)CC2)N(Cc2cccs2)C1=O (stereo not drawn),i
CCCNC(=O)NS(=O)(=O)c1ccc(Cl)cc1,i
COc1ccccc1CNC(=O)C1c2c(n(C)c3ccccc23)SCC(=O)N1Cc1cccs1 (stereo not drawn),i
O=C(NCCCc1ccccc1)C1CCCCN1Cc1ccc(-c2ccsc2)cc1 (stereo not drawn),i
Cc1ccc(C(=O)Cn2nc3n(C(C)C)c(=O)c4ccc(C(=O)NCC(C)C)cc4n3c2=O)cc1,i
COc1ccc(-c2cc3n(n2)CC(C)(C(=O)NCc2ccccc2OC)N(c2ccc(C(C)C)cc2)C3=O)cc1 (stereo not drawn),i
COc1c2c(c(C)c3c1C(=O)OC3)OC1(C)CC(O)C34OC(OC)(CC(O)C3(C)C1C2)OC4(C)C (stereo not drawn),+
Cc1c(C)c(NCC(=O)N(C)C2CCN(Cc3ccc(C(N)=O)cc3)CC2)c(C)c(C)c1N,i
O=C(NCc1ccccc1)c1ccc2c(=O)nc3c(-c4ccc(Cl)cc4)n[nH]n3c2c1,i
CC1=C(CCC(C)O[C@@H]2O[C@H](CO)[C@@H](O)[C@H](O)[C@H]2O)C(C)(C)CCC1=O (stereo partly drawn),+
CC1=NOC(C(=O)N2CCCn3nc(C(=O)NCCN(C)C)cc3C2)C1 (stereo not drawn),i
CCCn1c(=O)c2ccc(C(=O)NC3CCCC3)cc2n2c(=O)n(Cc3cccc(Cl)c3)nc12,i
CCCn1c(=O)c2ccc(C(=O)NCC(C)C)cc2n2c(SCC(=O)c3ccccc3)nnc12,i
CCOC(=O)c1cc2n(n1)CC(C)(C(=O)NCc1ccc(C)cc1)N(c1ccc(OC)cc1)C2=O (stereo not drawn),i
CN1CCN(CCCN2c3ccccc3Sc3ccc(Cl)cc32)CC1,i
Cn1c(=O)n(C)c2cc(S(=O)(=O)N3CCc4ccccc4C3)ccc21,i
CC(C)OCCCN1C(=O)c2cc3sccc3n2CC1(C)C(=O)NC1CCCCC1C (stereo not drawn),i
COc1ccc(C(=O)NCc2cc(C(C)C)no2)cc1OC1CCN(C)CC1,i
CCC(C(=O)NCc1ccc(C)cc1)n1ccc2cc(S(=O)(=O)N3CCCCC3)ccc21 (stereo not drawn),i
SMILES,Methyltransferases
CCOc1ccc(CCNC(=O)CCc2nnc3n(Cc4ccc(C)cc4)c(=O)c4ccccc4n23)cc1,i
CCc1ccc(S(=O)(=O)c2nnn3c2nc(N2CCN(C)CC2)c2cc(Cl)ccc23)cc1,i
Fc1ccccc1Nc1ccnc(N2CC3CCC(C2)N3CC(F)(F)F)n1,i
COc1ccc(Cn2c(=O)c3ccccc3n3c(-c4ccc(O)cc4)nnc23)cc1,i
CN(Cc1cn(C)c2ccccc12)C1CCc2nn(CC3CC3)c(=O)n2CC1 (stereo not drawn),i
O=C(CCc1nnc2n(Cc3ccccc3)c(=O)c3ccccc3n12)N1CCN(c2ccc(Cl)cc2)CC1,i
CCOC(=O)N1CCC(CN(Cc2ccc(Cl)cc2)Cc2ccc([N+](=O)[O-])s2)C1 (stereo not drawn),+
O=C(CCc1nc2ccccc2s1)N[C@@H]1CCOC[C@H]1OCCO,i
C[C@]1(O)CCN(C(=O)c2cc(-c3ccsc3)n[nH]2)C[C@@H]1O,i
NC(=O)c1cccc2[nH]c(-c3ccc([C@@H]4CCCN4)cc3F)nc12,+
CCC(C(=O)N(C)Cc1ccc(OC)c2ncccc12)n1cccn1 (stereo not drawn),i

# Compound activity (PubChem)
